Measured values reported in PubChem BioAssay (NCATS).
Inconclusive results are not listed. Calls of active or inactive are those of the source. Calls come from the whole dose curve; as a rule, active = well fitted inhibition curve with a large enough effect; inconclusive = small, poorly fitted or top-dose-only effect, or effect the other way; inactive = flat fitted curve, though single readings scatter.

Each molecule was assayed against ATP-dependent 6-phosphofructokinase (Trypanosoma brucei brucei) (UniProt O15648) (assay: qHTS Assay to Find Inhibitors of T. brucei phosphofructokinase: hit validation (AID 492961;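 note: luminescence reports ADP formed as PFK phosphorylates fructose-6-phosphate with ATP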)). Settings: T. brucei PFK, ADP-Glo luminescence; series mostly up to 51.4 µM; activity change, negative = inhibition: at the top concentration.
Sequence of ATP-dependent 6-phosphofructokinase (Trypanosoma brucei brucei) (O15648 whole entry, looked up): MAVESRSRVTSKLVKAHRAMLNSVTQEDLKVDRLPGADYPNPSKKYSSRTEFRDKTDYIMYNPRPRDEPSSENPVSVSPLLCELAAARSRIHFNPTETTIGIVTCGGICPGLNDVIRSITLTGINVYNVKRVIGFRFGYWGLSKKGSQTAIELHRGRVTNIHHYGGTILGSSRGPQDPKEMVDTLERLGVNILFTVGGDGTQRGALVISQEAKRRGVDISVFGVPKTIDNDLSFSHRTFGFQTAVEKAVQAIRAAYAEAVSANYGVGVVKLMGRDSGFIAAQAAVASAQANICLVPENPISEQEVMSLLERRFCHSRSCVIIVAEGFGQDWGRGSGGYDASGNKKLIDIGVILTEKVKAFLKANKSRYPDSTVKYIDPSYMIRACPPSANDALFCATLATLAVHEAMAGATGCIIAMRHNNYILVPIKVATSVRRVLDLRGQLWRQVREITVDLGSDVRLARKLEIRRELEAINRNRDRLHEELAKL
Summary of the method: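 Percent activity derived from corrected luminescence, normalized between 0x and 1x enzyme controls, then fitted to concentration-response curves. Conditions: 1.25 nM PFK, 0.1 mM ATP, 0.5 mM F6P, 45 min RT.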
% is set by controls: 0 for no effect and ±100 for the full control effect.

Structure (SMILES) | activity change, negative = inhibition
CCOC(=O)[C@H](CCc1ccccc1)N[C@@H](C)C(=O)N1CCC[C@H]1C(=O)O | -0.617% (inactive)
O=C(CN1CCNCC1)NC1CCCCC1 | 0% (inactive)
CC(=O)N(CC(O)CO)c1c(I)c(C(=O)NCC(O)CO)c(I)c(C(=O)NCC(O)CO)c1I (configuration not stated) | 2.96% (inactive)
Cc1cc(C)c(NC(=O)CN(CC(=O)O)CC(=O)O)c(C)c1Br | 3.47% (inactive)
CCN(CC)CC1CCCCN1CC(=O)N1c2ccccc2C(=O)Nc2cccnc21 (configuration not stated) | -5.32% (inactive)
Cc1cccc(C(=O)O)c1O | 5.01% (inactive)
O=c1[nH]cnc2nc[nH]c12 | 12.1% (inactive)
NC(=O)c1ccc([N+](=O)[O-])cc1Cl | 13.1% (inactive)
Cc1c(NC(C)C)c(=O)n(-c2ccccc2)n1C | 17.3% (inactive)
CN1CCCN=C1COC(=O)C(O)(c1ccccc1)C1CCCCC1 (configuration not stated) | -1.69% (inactive)
CCc1cccc(CC)c1NC(=O)CN(CC(=O)O)CC(=O)O | 10.2% [at 24.3 µM] (inactive)
O=C1CC[C@@H](C(=O)O)N1 | -2.4% (inactive)
O=C(NCCCN1CCOCC1)c1ccc(Cl)cc1 | 0% (inactive)
CCCCCCCCCCOc1cc2c(=O)c(C(=O)OCC)c[nH]c2cc1OCC | 21.7% (inactive)
NNC(=O)CP(=O)(c1ccccc1)c1ccccc1 | 0% (inactive)
CCOc1ccc(C(=O)OCCN(CC)CC)cc1 | -14.5% (inactive)
CCCCCCCCCCCCCCCCN | 3.73% (inactive)
CCOc1cc(NC(C)=O)ccc1C(=O)OC | -2.93% (inactive)
O=C(O)c1ccc(OCCCOc2ccc(C(=O)O)cc2)cc1 | 1.49% (inactive)
O=C(NCN1CCOCC1)c1cnccn1 | 23.3% (inactive)
Nc1c2c(nc3c1CCC3)CCCC2 | -2.55% (inactive)
CC(=O)OC[C@H]1O[C@@](COC(C)=O)(O[C@H]2O[C@H](COC(C)=O)[C@@H](OC(C)=O)[C@H](OC(C)=O)[C@H]2OC(C)=O)[C@@H](OC(C)=O)[C@@H]1OC(C)=O | 1.71% (inactive)
